From PubChem BioAssay (NCI)
Several values for one entry are separate records, joined by “and”; a condition that tells them apart may be missing. Equal entries are not always repeated. The panel holds about 83,000 compounds, 20% with a hit somewhere; the sample as a whole holds those more often.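 The test compound was applied at a single concentration to cells in 96-well plates for 48 hours, and percent growth was recorded.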 Activity calls are given as the source filed them. Rule for the calls: active = growth percent below 10; inactive = the rest.

test system: MDA-MB-468 breast; assay: NCI-60 one-dose screen, 48 h (100 = growth as untreated, 0 = no growth, -100 = all killed); details: 10 µM unless noted

Compound | growth
COCCc1n(Cc2ccc3ccccc3c2)c2ccccc2[n+]1Cc1ccc2ccccc2c1 | -23.4% (active)
O=C1c2cccc3c([N+](=O)[O-])ccc(c23)C(=O)N1CCCCl | -62.2% [100 µM] (active)
Clc1ccc(Cn2cc(-c3nc4ccc(Br)nc4n3Cc3ccc(Cl)cc3)c3cccnc32)cc1 | 60.7% (inactive)
Cc1ccc2cccc(OC(=O)Nc3cccc(C(F)(F)F)c3)c2n1 | 75.4% (inactive)
COC(=O)[C@]12CC[C@@H](C(=O)/C=C/c3cccnc3)[C@@H]1[C@H]1CC[C@@H]3[C@@]4(C)C/C(=C/c5cccnc5)C(=O)C(C)(C)[C@@H]4CC[C@@]3(C)[C@]1(C)CC2 | -76.1% (active)
COC(=O)c1cccc([N+](=O)[O-])c1 | 105% (inactive)
Cc1cccc(NC(=O)Cn2cc(CN3CCN(c4ccnc5cc(Cl)ccc45)CC3)nn2)c1 | 90.2% (inactive)
N#CC1=C(NC=O)Oc2c(ccc3ccccc23)C1c1ccccc1 (stereo not given) | 12% (inactive)
Cc1ccc(=O)[nH]n1 | 103% (inactive) and 104% (inactive)
c1ccc(CCn2cccc2)nc1 | 114% (inactive)
CCN1CCN(CCC(=O)Nc2cccc(-n3cc(-c4ccncc4)c(-c4ccc(Cl)c(OC)c4)n3)c2)CC1 | -2.3% (active)
C=CC[N+](C)(C)C | 97.4% (inactive)
O=C(CCn1c[n+](CC(=O)c2ccc(-c3ccccc3)cc2)c2ccccc21)Nc1cccc2cccnc12 | -31.2% (active)
C[C@]12C=CC(=O)C=C1[C@@H](F)C[C@@H]1[C@@H]2[C@@H](O)C[C@@]2(C)[C@H]1CC[C@]2(O)C(=O)CO | 123% (inactive)
O=c1c2cnn(-c3ccccc3)c2n2c(CN3CCOCC3)nnc2n1-c1ccccc1 | 116% (inactive)
CCOc1ccc2nc(-c3cccc(OCC(=O)NC(C)C)c3)nc(Nc3ccc(-c4cn[nH]c4)cc3)c2c1 | 21% (inactive)
O=C(c1ccc(Cl)cc1)N1CCCCC1 | 101% (inactive)
CC(C)=CCc1cc(O)c(O)c2oc3cc(O)cc(O)c3c(=O)c12 | 123% (inactive)
O=C1c2ccccc2NC(c2cn(-c3ccccc3)nc2-c2cccnc2)N1Cc1ccccc1 (stereo not given) | 102% (inactive)
C=CCNc1ccc2c3c(cccc13)C(=O)N(N1C(=O)c3cccc4cccc(c34)C1=O)C2=O | 101% (inactive)

Compound | growth
C=CCn1c(-c2ccc(-c3nc4ccc(C)cc4[nH]3)cc2)n[nH]c1=S | 95.6% (inactive)
CC(=O)/C(N=Nc1ccc2oc(=O)ccc2c1)=C(\C)O | 9.38% (active)
O=S(=O)(NCCNc1nccc(-c2c(-c3cccc(F)c3)nc3occn23)n1)c1cccc2ccccc12 | 35.2% (inactive)
OCC1CCC(O)C(CO)N1 (stereo not given) | 104% (inactive)
CCN(CC)Cc1cc(Nc2nc(NC3CCC(N(C)C)CC3)c3ccccc3n2)ccc1OC (stereo not given) | -15.1% (active)
O=C(/C=C/c1ccc(Cl)nc1)c1ccc(Cl)cc1Cl | 91.5% (inactive)
Oc1ccc(Cl)cc1-c1cc(-c2ccc(F)cc2)n[nH]1 | -0.461% (active)
COc1ccc(/C=C(\C#N)n2nc3cccc(F)c3n2)cc1 | 100% (inactive)
CC(=O)c1cc2c(c(O)c1C)C(=O)C(=O)c1c(O)cccc1-2 | -58% (active)
C#CCOc1cccc(Nc2c(Cl)c(CCl)nc3ccc(Oc4ccccc4)cc23)c1 | 24.7% (inactive)
Cc1cc2ncc(-c3cc4ccccc4c(N4CCN(C)CC4)n3)nc2cc1C | -76.6% (active)
COc1cc2[nH]c(C(=O)c3cc(OC)c(OC)c(OC)c3)c(N)c2cc1C#CC1CC1 | 23.4% (inactive)
CCCCCc1ccc(S(=O)(=O)Nc2cccc(-c3csc(NC(=O)CN4CCN(CCO)CC4)n3)c2)cc1 | 84.8% (inactive)
COc1ccc(C(=O)/C=C/c2ccc(C)cc2)cc1S(N)(=O)=O | 60.4% (inactive)
O=C1/C(=C\c2cn(-c3nc(N4CCOCC4)nc(N4CCOCC4)n3)c3ccccc23)c2ccccc2N1c1c(Cl)cccc1Cl | 17% (inactive)
COC(C(=O)[C@@H](O)[C@@H](C)O)[C@@H]1Cc2cc3cc(O[C@H]4C[C@@H](O[C@H]5C[C@@H](O)[C@H](O)C(C)O5)[C@H](O)C(C)O4)c(C)c(O)c3c(O)c2C(=O)[C@H]1O[C@H]1C[C@@H](O[C@H]2C[C@@H](O[C@H]3C[C@@H](O)[C@H](OC)C(C)O3)[C@@H](O)C(C)O2)[C@H](O)C(C)O1 (stereo not given in full) | -60% (active)
Nc1nccc2c1ccn2-c1ccc(NC(=O)Nc2cccc(C(F)(F)F)c2)cc1 | 72.8% (inactive)
CC(C)[C@H]1COC(=O)N1[C@@H]1C(=O)N([C@@H](CCC(=O)N2CCN(C3CCCC3)CC2)C(=O)N[C@@H]2CCCc3ccccc32)[C@@H]1/C=C/c1cccc(Cl)c1 | -11.4% (active)
Cc1c(Cn2cc(COc3ccc(Br)cc3)nn2)c(C)c(Cn2cc(COc3ccc(Br)cc3)nn2)c(C)c1Cn1cc(COc2ccc(Br)cc2)nn1 | 109% (inactive)
COc1cccc2ccc(CC(O)(c3ccccc3)c3ccccc3)nc12 | 46.7% (inactive)
